Rows were chosen to be rich in hits. Some 5.5% of all compounds tested hit in one or more screens of this group.
Giardia kill – kills Giardia lamblia; Giardia lamblia trophozoite viability; activity change, % at 7.66 µM, hits read low; 0.15% of 340,000 active; in the data active = activity change below about -80%; inconclusive = between about -30% and that limit;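 also: parasites exposed to compound for two days anaerobically before the ATP read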
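Giardia trophozoites, 100 cells per well, were exposed to compounds for 48 hrs at 37 deg C under anaerobic conditions; viability was then read as ATP content by bioluminescence after 15-30 min at room temperature.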
Coupling enz – coupling enzyme interference in Giardia aldolase counter-screen | coupling enzyme system counterscreen, AmpLite Red fluorescence | activity change, negative = inhibition, % at 58.2 µM, hits read low | 0.67% of 290,000 active; in the data active = activity change below about -30%
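Counterscreen of the coupled detection system alone, without aldolase: glyceraldehyde-3-phosphate coupling enzymes plus AmpLite Red readout. Compounds at 57.5 uM final, 10 min RT preincubation, 20 min RT reaction, fluorescence 525/598 nm.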
ELG1 DNA repair – blocks ELG1-dependent DNA repair in HEK293T cells; HEK293T ELG1-luciferase reporter, luminescence, 16 h; DNA damage induced by 5-fluorouridine; Potency, µM (highest dose often 46.1 µM), hits mostly inhibitors; 2.3% of 330,000 active; AID 504467; also: nearly all actives have a fitted effect of over 55% in size
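Step one: seed 2,000 cells per well. Step two: pin-transfer compound or DMSO alongside 5-fluorouridine. Step three: incubate 16 hr, 37 °C, 5% CO2. Step four: add ONE-Glo, wait 30 min, read luminescence.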
Sfp inh – blocks B. subtilis Sfp PPTase activity; Biochemical Sfp PPTase activity, qHTS; Potency, µM, hits mostly inhibitors; Q9F4F7; AID 1490; 3.5% of 310,000 active;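 also: the enzyme is Sfp with the accession as filed and its product quenches rhodamine fluorescence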
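Buffer: 50 mM Hepes-Na pH 7.6, 10 mM MgCl2, 0.01% Nonidet P-40, 0.01% BSA. Enzyme 15 nM, pre-exposed to compound 15 min; substrates then added and fluorescence change tracked over 30 min.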
Each line names hits and unclear results; the compound was inactive in the other large screens. Unless noted, calls follow the shape of the dose curve; as a rule, active = well fitted curve in the direction sought with a large enough effect; inconclusive = small, poorly fitted or top-dose-only effect, or another doubt; inactive = no such curve, though single readings can be large; an effect the other way counts as inactive or inconclusive.

Cl.Cl.Cl.Cl.Cl.Cl.N.N.N.N.NNNNN.NNNNN.O.O.[Ru].[Ru].[Ru]	Sfp inh 50µM (no result: Giardia kill, ELG1 DNA repair)
Cc1ccc(C)c(NP(=O)(Oc2ccccc2)Oc2ccccc2)c1	Giardia kill inconclusive, ELG1 DNA repair 8.2µM
C=C[C@H](Cc1ccccc1)N(Cc1ccccc1)S(=O)(=O)N(Cc1ccccc1)[C@H](C=C)Cc1ccccc1	ELG1 DNA repair inconclusive (no result: Coupling enz, Sfp inh)
CC(=O)c1c(C)n(Cc2ccccc2)c2ccc(O)cc12	ELG1 DNA repair 23µM
CC(=NCc1ccc2c(c1)OCO2)c1c(O)n(C)c(=O)n(C)c1=O	ELG1 DNA repair inconclusive
C[C@@H]1Cc2c(Cl)cc(C(=O)N[C@@H](Cc3ccccc3)C(=O)O)c(O)c2C(=O)O1	none (no result: Giardia kill, ELG1 DNA repair)
O=C1NC(=O)N(c2ccc3c(c2)OCO3)C(=O)/C1=C/c1ccc(N2CCCCC2)o1	none
C[C@]12CC[C@@H]3[C@@H](CCC4=CC(=O)CC[C@@H]43)[C@@H]1CC[C@@H]2OC(=O)CCc1ccccc1	Sfp inh inconclusive (no result: Giardia kill, ELG1 DNA repair)
O=C(C1CCN(Cc2ccccc2)CC1)N1CCCC1	Sfp inh 79µM
C[C@H]1CO1	none (no result: Giardia kill, ELG1 DNA repair)
Cc1cc(/C=C2\C(=O)NC(=O)N(c3cccc(F)c3)C2=O)c(C)n1-c1cc(C(=O)O)cc(C(=O)O)c1	none
O=C1Nc2ccc(Cl)cc2C(c2ccccc2)=NC1O (stereo unspecified)	none (no result: Giardia kill, ELG1 DNA repair)
CCOc1cc(CNCCc2c[nH]c3ccccc23)cc(Cl)c1OCC	none
O=C1NS(=O)c2cc([N+](=O)[O-])cc([N+](=O)[O-])c21 (stereo unspecified)	Sfp inh 17.8µM
Cn1c(O)c(C(=Nc2ccccc2)SCc2ccccc2Cl)c(=O)n(C)c1=O	ELG1 DNA repair inconclusive, Sfp inh 39.8µM
CC1CCCN(c2ccc(C(=O)N3CCC4(CC3)OCCO4)cc2[N+](=O)[O-])C1 (stereo unspecified)	none
COc1ccccc1N1C(=O)NC(=O)/C(=C/c2ccc([N+](=O)[O-])s2)C1=O	Sfp inh 22.4µM
O=C1NC(=O)N(c2ccc(F)cc2)C(=O)/C1=C/c1ccc(N2CCOCC2)cc1	Sfp inh 40µM
COc1ccc(N2C(=O)NC(=O)/C(=C/c3ccc([N+](=O)[O-])s3)C2=O)cc1	Sfp inh 25.1µM
CCOc1ccc(N2C(=O)NC(=O)/C(=C\c3ccc(N4CCOCC4)cc3C)C2=O)cc1	Giardia kill inconclusive, ELG1 DNA repair inconclusive, Sfp inh 40µM
COc1cc(CNC(=O)CCCC/C=C/C(C)C)ccc1O	none
CN1CCc2cc3c(c4c2[C@H]1Cc1ccccc1-4)OCO3	Coupling enz -33 (no result: Giardia kill, ELG1 DNA repair)
O=C1NC(=O)N(c2ccc3c(c2)OCO3)C(=O)/C1=C\c1ccc(-c2ccccc2C(=O)O)o1	Sfp inh 50.1µM
Cc1ccc(N2C(=O)NC(=O)/C(=C\c3ccc([N+](=O)[O-])o3)C2=O)cc1	Sfp inh inconclusive (no result: Giardia kill)
CCCCCCOC(=O)c1ccccc1N	ELG1 DNA repair inconclusive
COC(=O)C1=C(c2ccccc2OCc2ccccc2)C[C@@H]2CC[C@H]1N2C(=O)NCc1ccc(N(C)C)cc1	ELG1 DNA repair 16µM (no result: Coupling enz, Sfp inh)
CCCCCCCCCCCCOCCOCCOCCOCCOCCOCCOCCOCCOCCO	Sfp inh 70.8µM (no result: Giardia kill, ELG1 DNA repair)
Cc1ccc(N2C(=O)NC(=O)/C(=C\c3ccc(N4CCOCC4)cc3)C2=O)cc1	ELG1 DNA repair inconclusive, Sfp inh 18µM
OCC(Br)(Br)Br	none (no result: Giardia kill, ELG1 DNA repair)
COc1ccccc1/C=C1\C(=O)NC(=S)N(c2ccccc2)C1=O	Sfp inh 45µM
O=C1NC(=S)N(c2ccccc2)C(=O)/C1=C/c1ccco1	Sfp inh 22µM
CCCC(=O)O[C@@H]1[C@@H](C)[C@@]2(O)[C@@H](C=C(CO)C[C@@]3(O)C(=O)C(C)=C[C@@H]23)[C@@H]2C(C)(C)[C@]12OC(=O)CCC	none (no result: Giardia kill, ELG1 DNA repair)
C(=C/c1ccccc1)/CN1CCN(CCOC(c2ccccc2)c2ccccc2)CC1	Sfp inh inconclusive (no result: Giardia kill, ELG1 DNA repair)
O=C(Cc1c(Cl)cccc1Cl)N1CCN(Cc2ccccc2)CC1	none
CN(C)c1ccc(/C=C/c2cc[n+](C)c3ccccc23)cc1	Coupling enz -41.7, Sfp inh 56.2µM
CC1CC(C)CN(S(=O)(=O)c2ccc3c(c2)oc(=O)n3CC(=O)NCc2cccnc2)C1 (stereo unspecified)	ELG1 DNA repair 3.66µM
C/C(=N\NC(=S)Nc1ccccc1)c1c(O)n(C)c(=O)n(C)c1=O	ELG1 DNA repair inconclusive, Sfp inh 28.2µM
CC(C)C[C@H](NC(=O)[C@@H](N)Cc1ccccc1)C(=O)N[C@@H](Cc1ccccc1)C(=O)N[C@@H](CCC(N)=O)C(=O)N1CCC[C@H]1C(=O)N[C@@H](CCC(N)=O)C(=O)N[C@@H](CCCN=C(N)N)C(=O)N[C@@H](Cc1ccccc1)C(N)=O	none (no result: Giardia kill, ELG1 DNA repair)
COc1ccc(N2C(=O)NC(=O)/C(=C\c3cn(C)c4ccccc34)C2=O)cc1	ELG1 DNA repair inconclusive
O=C(CCS(=O)NCc1ccccc1)NCc1ccccc1 (stereo unspecified)	Sfp inh 89.1µM (no result: Giardia kill)
CCC(=NCc1ccc2c(c1)OCO2)c1c(O)n(C)c(=O)n(C)c1=O	ELG1 DNA repair 15µM
CCC(=NCCc1c[nH]c2ccccc12)c1c(O)n(C)c(=O)n(C)c1=O	ELG1 DNA repair 16µM
CCN1C(=O)C(=C/C=C/c2ccco2)C(=O)N(CC)C1=S	ELG1 DNA repair inconclusive, Sfp inh 39.8µM
CC(C)(C)C(O)C(Cc1ccc(Cl)cc1Cl)n1cncn1 (stereo unspecified)	none (no result: Giardia kill, ELG1 DNA repair)
CCCCn1c(N)c(C(=O)OCCOC)c2nc3ccccc3nc21	ELG1 DNA repair 8.2µM
CC1(C)C(O)CC(O)[C@]2(C)C1CC(O)[C@]1(C)C2CC[C@@]2(C)C(c3ccoc3)CC3OC312 (stereo partly specified)	none (no result: Giardia kill, ELG1 DNA repair)
CCCOC(=O)c1c(N)n(Cc2cccs2)c2nc3ccccc3nc12	ELG1 DNA repair 20.6µM
CC#C[C@]1(O)CC[C@H]2C3C=C(C)C4=CC(=O)C=C[C@]4(C)[C@H]3[C@@H](O)C[C@@]21C (stereo partly specified)	none (no result: Giardia kill, ELG1 DNA repair)
CCn1c(O)c(N=Nc2cccc(S(=O)(=O)N3CCOCC3)c2)c(=O)n(CC)c1=S	ELG1 DNA repair 18µM
C=CCOc1ccc(CC2C(=O)N(C)C(=O)N(C)C2=O)cc1	none
Cc1cccc(N2C(=O)NC(=O)/C(=C/c3ccc(-c4ccc(C(=O)O)c(Cl)c4)o3)C2=O)c1	Sfp inh 44.7µM (no result: Giardia kill)
COc1ccc(N2C(=O)/C(=C/c3cccs3)C(=O)NC2=S)cc1	Sfp inh 8.9µM
CC(=O)OC(C)(C)/C=C/C(=O)[C@](C)(O)[C@H]1[C@H](O)C[C@@]2(C)[C@@H]3CC=C4[C@H](C[C@H](O)C(=O)C4(C)C)[C@]3(C)C(=O)C[C@]12C	ELG1 DNA repair 5.17µM
COc1cccc(N2CCN(C(=O)C3CCCN(S(=O)(=O)c4ccc5c(c4)oc(=O)n5C)C3)CC2)c1 (stereo unspecified)	ELG1 DNA repair inconclusive
CCC(=NCCc1c[nH]c2ccccc12)c1c(O)n(-c2ccc(C)cc2)c(=O)[nH]c1=O	ELG1 DNA repair inconclusive

Screens deposited in PubChem by National Center for Advancing Translational Sciences (NCATS).
